What is called inhibition is the drop in the measured response relative to a control, in per cent.

Molecules are shown by their SMILES. About 1,700 (0.52%) of roughly 330,000 compounds were called active. The entries come from a sample that favours actives as a whole. A number with no mark means an inactive call. No stated cut-off is given here; in the data, active means inhibition above about 50%; inactive means the rest.

Experimental findings from PubChem BioAssay AID435003 (Sanford-Burnham Center for Chemical Genomics, 2010) are described below.

This test in a line: inhibitors of induced NF-kB luciferase reporter, primary screen, TCR NF-kB activation inhibitor project, cell-based, luminescence, uHTS (AID 435003). The settings on record: Jurkat, PMA/ionomycin-induced NF-kB luciferase reporter, at 4 µM, hits give high values. (Reporter assays use an easily measured gene product as a stand-in for the process of interest.)
`N/C(=N\c1nc2ccccc2o1)NC(=O)C(Cc1ccccc1)N1C(=O)c2ccccc2C1=O` (centres undefined): the inhibition is -5.81%.

Take `Cc1ccc(-n2c(SCC(=O)NCc3ccc4c(c3)OCO4)nnc2-c2cccnc2)c(C)c1`: the inhibition is -1.23%.

Take `Cc1cc(C(=O)OCC(=O)NCc2ccco2)c(C)n1-c1ccccc1`: the inhibition was 54.7% (active).

Consider `O=C(Nc1ccccc1C(=O)N1CCOCC1)c1ccc(CSc2ccccc2)cc1`, for which the inhibition was -0.886%.

For the molecule `CCOc1ccccc1OCCCNCc1ccccc1`, the inhibition was -8.28%.

As for `C[C@H](CO)N1C[C@H](C)[C@@H](CN(C)C(=O)NC2CCCCC2)Oc2ccc(NC(=O)c3ccncc3)cc2C1=O`, the inhibition was 7.62%.

As to `CCOCCCn1c(NN)nc2ccccc2c1=O`, the inhibition is -7.49%.

As for `NS(=O)(=O)c1ccc(CCNS(=O)(=O)c2cccc3cccnc23)cc1`, the inhibition was -18.6%.

For the molecule `CCCOC(=O)c1[nH]c2c(c1C)C(=O)CC(c1cccs1)C2` (centres undefined), the inhibition was 60.8% (active).

As for `O=C(c1ccc(OC2CCN(C(=O)c3cccnc3)CC2)cc1)N1CCCCCC1`, the inhibition is -2.83%.

For the molecule `CCOc1cc(C(=O)N2CCc3cc(OC)c(OC)cc3C2)ccc1OC(F)F`, the inhibition is 78.8% (active).

`CCCCC(=O)Nc1ccc2c(c1)C(=O)NC2=O`: the inhibition is 7.09%.

As for `COc1ccc(NC(=O)/C(Cl)=C(/Cl)S(=O)Cc2ccc(C)cc2)cn1` (centres undefined), the inhibition was 91.6% (active).

Turning to `COc1ccccc1CNC(=O)c1cc(=O)c2ccccc2o1`, the inhibition is -3.35%.

For the molecule `CCOc1[nH]n(-c2ccc(Cl)cc2)c(=O)c1C=Nc1ccc(O)cc1`, the inhibition is 56.7% (active).

Take `Cc1ccc(C)c(NS(=O)(=O)c2cc(Br)cnc2N)c1`: the inhibition is -1.35%.

Turning to `COCc1c(C(=O)N/N=C(\C)c2ccncc2)nnn1-c1nonc1N`, the inhibition is -38.2%.

Consider `CN(NC(=O)c1ccccc1)c1nc2ccccc2nc1C(F)(F)F`, for which the inhibition is 40.2%.

As for `CC1CC(C)CN(C(=O)CCNC(=O)Cn2cnc3ccccc3c2=O)C1` (centres undefined), the inhibition was -7.78%.

As for `CC(=O)Nc1ccc(S(=O)(=O)NCC(=O)OCC(=O)c2ccc[nH]2)cc1`, the inhibition was 2.52%.

Consider `Nc1c(-c2ccc(F)cc2)cnn1C1CCS(=O)(=O)C1` (centres undefined), for which the inhibition is -7.3%.

`O=C(Nc1ccc(Br)cc1)c1cccc(NC(=O)C2C3CC4OC(=O)C2C4C3)c1` (centres undefined): the inhibition is -6.94%.

Regarding `O=C(CSc1nnc2c(n1)[nH]c1ccccc12)NC1CCCCC1`, the inhibition is 21.2%.

With `CC1CCCN(C(=O)CN2C(=O)c3ccccc3S2(=O)=O)C1` (centres undefined), the inhibition was -25%.

As to `Cc1cc(/C=N/n2cnnc2)c(C)n1-c1ccc2ncccc2c1`, the inhibition is 9.47%.

Take `O=S(=O)(c1ccc(Sc2nnc3ccccn23)nc1)N1CCOCC1`: the inhibition is -12%.

With `CSc1n[nH]c(=S)n1N`, the inhibition is 8.75%.

Regarding `Cc1ccc(S(=O)(=O)C2(S(=O)(=O)c3ccc(C)cc3)CCCC2)cc1`, the inhibition is 59.5% (active).

For the molecule `O=C(O)c1cc([N+](=O)[O-])c(Nc2cccc3ccccc23)c([N+](=O)[O-])c1`, the inhibition is -10.8%.
